T1: UNK ZnF1-3 (human, UniProt Q9C0B0 31-174)
T1 sequence: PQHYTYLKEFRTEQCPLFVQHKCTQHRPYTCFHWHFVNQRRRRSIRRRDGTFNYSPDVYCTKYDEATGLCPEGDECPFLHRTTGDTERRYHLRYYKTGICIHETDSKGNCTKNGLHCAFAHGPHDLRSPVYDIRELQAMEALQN

B1: 52098632_52100650_1216_3pUTR_ENSG00000128872_ENST00000249700|human|control|control (ssRNA)
RNA: GGGAGUUCUACAGUCCGACGAUCUACCUUCGGUCUGCUUCAACUCUCUUCUUACGAACCAGGUCAUUAUUCUUUGUGAUGGCAGCUGCCACCCUUGUUCGUGGCCCUUGCUUGGUAAACUGGUAUCCAAACUUGAGGAUCCUUCAACAGAGGAUUGAGCAUCA
B2: chr5:121736274:121736275:+_ENSMUSG00000042744_ENSMUST00000119892|mus_mus|FALSE|FALSE (ssRNA)
RNA: GGGAGUUCUACAGUCCGACGAUCCUGGUGAAUGCACAUGGCGCCAACAUGGUGCAGUAACUGGUUUAUGACUUCAUUUGUGCUAAUGGCCUCUUCUUUGGGCUCGGUGAUGAUAUGGCUGACACCCAGUCUCUGGCACACGUACAACAGAGGAUUGAGCAUCA
B3: chr3:128198961:128198962:-_ENSG00000179348_ENST00000341105|hu_hu|motif|central (ssRNA)
RNA: GGGAGUUCUACAGUCCGACGAUCACUGGACCCAAAAAGAGUUUAAAAAUAAAACAAUUAACUCAUCAGCGAGUUAAGCCGGUGCAUUUUUUUAAUAUUUUUUCUUUUGUCUCAGAGUAGGAGGCGAGGGGGUUGAAGGGUUAGCAACAGAGGAUUGAGCAUCA
B4: chr12:48362563:48362564:+_ENSG00000134291_ENST00000256686|hu_hu|hu_hu_hu_mus_False|58_78 (ssRNA)
RNA: GGGAGUUCUACAGUCCGACGAUCUCCGUCAAGCCCUUCGAUAGACCCUUGCGGGGGUGGUAAAAACCACUUUGUAUUUCUAAAAAAAAGAAACGCCAAAAACUUUCCAAAAAGCGGGGGUGGGGUGAGGCGGGAGGGGGAGGUCAACAGAGGAUUGAGCAUCA
B5: 119691784_119693947_668_CDS_ENSG00000158290_ENST00000371322|human|control|control (ssRNA)
RNA: GGGAGUUCUACAGUCCGACGAUCGAGUUCUUCUAAAUUGUACUUAAUUGAAGUACUAUUCUGAAUAGCUUCCACUGCUUCUUUCAGUUUUUGCCAGGUUUCAUCUGUGUAGUUUUCUGGUAAUUUAGGCUUAUCUUUAAAGUUCAACAGAGGAUUGAGCAUCA
B6: chr14:105235747:105235748:-_ENSG00000142208_ENST00000407796|hu_hu|FALSE|FALSE (ssRNA)
RNA: GGGAGUUCUACAGUCCGACGAUCACUUUUAUUGAAGAAUUUGGAGGGAAGGUUCCAUAUUAUAUUAUAAUAGUAAAAAUACUAAAGUUGAAUGUUGUAAAAAAACGCCGUGGUGCAGCGGCAGCGGCAGCGUCUGGCCAGGAGCAACAGAGGAUUGAGCAUCA
B7: chr14:21319500:21319501:-_ENSMUSG00000021816_ENSMUST00000161445|mus_hu|motif|central (ssRNA)
RNA: GGGAGUUCUACAGUCCGACGAUCGAGUUGUAUUCCAGGGCAUGAGGGAAGCAGGCCACCAAAGUAAAGGGAAAUACCAAACGGCAGUGGCAAUCAAUACAGGUCAAUAAUUGUGAAAAAUUAGCACAUGGUUCCAUUUAGUUUCAACAGAGGAUUGAGCAUCA
B8: chr10:71978566:71978567:-_ENSG00000180817_ENST00000373232|hu_hu|motif|central (ssRNA)
RNA: GGGAGUUCUACAGUCCGACGAUCUAAAGGGUCCUUUGUAGCAAUCUCCAUUUUUGCAUUAGACCAGCGUGGUACUUCAACGGCCAUGUGAAACACAUCCUUAUCUGCAUAAAUUGGAAUAUCAUGAAAUGGAGAUAUAUAUUGCAACAGAGGAUUGAGCAUCA
B9: 23376367_23376487_1679_3pUTR_ENSMUSG00000026158_ENSMUST00000027343|mouse|control|control (ssRNA)
RNA: GGGAGUUCUACAGUCCGACGAUCAUUUGAAAACACAUCCUAAAUGUAUUCUUUUAUUGGAUCUGGUCUUAAAACUUCUUAUUUAAUGUCCAAUUCAUUGUGAUCCAAAAUAAAAAGGCUUACAGCAAAAGUCACAGGUGGCCACAACAGAGGAUUGAGCAUCA
B10: chr17:55760890:55760891:+_ENSG00000153944_ENST00000284073|hu_mus|FALSE|FALSE (ssRNA)
RNA: GGGAGUUCUACAGUCCGACGAUCCAAUUUCAUAUGCAAUAUAAUACAGAAAGCAUGGCUGACCUUCAAUUUUAAAAAAAAAUGUAGUAAACUAUAUUGCUUUAUUCUUGAAGAUGCUGCUGCGGUGGGUGGAUGGCAGAGCGACAACAGAGGAUUGAGCAUCA
B11: chr2:151326667:151326668:-_ENSG00000115963_ENST00000263895|hu_hu|FALSE|FALSE (ssRNA)
RNA: GGGAGUUCUACAGUCCGACGAUCUUUAUUUGUCUUAUUUACACAUGCCAAGGUGGCAACGUGAAAAAUGUCUCUGACGCUAUUUUCCGACUGUAAAGCUGAGCAUUCGAUAUAAGUAGCUGCUCCAAUCUGUUUGGCCAUAUUCAACAGAGGAUUGAGCAUCA
B12: chr2:129025431:129025432:+_ENSMUSG00000027397_ENSMUST00000028880|mus_mus|motif|central (ssRNA)
RNA: GGGAGUUCUACAGUCCGACGAUCUUGCCACAGUAGAUUCCAUUCUCUAGUGUAGUGGUUCUUUAAAUAAUAAGAGAAUUACGGAGCGGCUUUUGAGAUGUGUAAACGGAAUGAGGUAUCAAAAUGCUAUAAUAAAUAGUAUAUCAACAGAGGAUUGAGCAUCA
B13: chr14:105235747:105235748:-_ENSG00000142208_ENST00000407796|hu_hu|motif|central (ssRNA)
RNA: B6 RNA with U82G, A83G
B14: chr14:105235747:105235748:-_ENSG00000142208_ENST00000407796|hu_mus|FALSE|FALSE (ssRNA)
RNA: GGGAGUUCUACAGUCCGACGAUCGAAAAGCAAUUUUUAUUGAAUUUGGAGGGACAGUUUCUUAUUAUAAUAGUAAAAAUGCUGAAGCUGAAUGUUGUAAAAAACGACAUGGUGCAGCAAUGGCCAGCGUCUGGCCGGGAGGGGCAACAGAGGAUUGAGCAUCA

Numbering of substitutions follows the chain as printed. Whole data set: some 24,000 sequences, median “enrichment r” near 0.99, cut for the highest 2% near 3.7. This excerpt belongs to a sample that is enriched for the highest values.

These results are taken from paper PMC12136788.

This test deals with T1, UNK ZnF1-3. The experiment in a line: nsRBNS (natural sequence RNA bind-n-seq); RBNS binding buffer (assumed for nsRBNS): 25 mM Tris pH 7.5, 150 mM KCl, 3 mM MgCl2, 0.01% Triton X-100, 500 ug/ml BSA, 20 U/ml SUPERase-In, 4 C; UNK is unkempt and MSI1 is Musashi-1; names of the RNAs are library labels; protein concentration not given here; high values mean tight binding.
On to B1, for which the binding signal was 0.553 enrichment R.
B2 yielded a binding signal of 0.813 enrichment R.
In turn, B3 had a binding signal of 1.54 enrichment R.
For B4, the binding signal is 3.57 enrichment R.
On to B5, for which the binding signal was 0.363 enrichment R.
For the molecule B6, the binding signal came out at 7.85 enrichment R.
As for B7, the binding signal was 2.39 enrichment R.
The molecule B8 had a binding signal of 0.593 enrichment R.
Next, B9: 0.637 enrichment R.
With B10 the figure was 1.14 enrichment R; with B11, 0.818 enrichment R.
As for B12, the binding signal is 1.26 enrichment R.
With B13 the figure was 5.41 enrichment R; with B14, 4.04 enrichment R.
